These results are taken from PubChem BioAssay (NCATS).

Inconclusive results are not listed. Activity calls are given as the source filed them. Unless noted, calls follow the shape of the dose curve; as a rule, active = well fitted curve in the direction sought with a large enough effect; inconclusive = small, poorly fitted or top-dose-only effect, or another doubt; inactive = no such curve, though single readings can be large; an effect the other way counts as inactive or inconclusive.

Experiment [1] can be described thus: Primary qHTS for inhibitors of nuclear receptor binding SET domain protein 2 (NSD2) in an RCH-ACV wild type WT cells (2C) (AID 1645877). Also: nearly all actives have a fitted effect of over 70% in size. Also: potency is read from the fitted curve at half-maximal effect.
Experiment [2] concerns the target Catechol O-methyltransferase (Homo sapiens) (UniProt P21964). Description: Confirmatory Screen for Target Class Profiling of Small Molecule Inhibitors of Methyltransferases (AID 1745852; calls by dose curve; also: potency is read from the fitted curve at half-maximal effect; as to activity change, negative = inhibition: % is scaled to controls: 0 for no effect and ±100 for the full control effect). As to conditions: MTase-Glo luminescence, SAH detection, recombinant enzyme; measured here: COMT max response; stronger effect = lower value.
Experiment [3] deals with Guanidinoacetate N-methyltransferase (Homo sapiens) (UniProt Q14353). Described as above. Particulars: activity change, negative = inhibition: at 57.3 µM (top of the series) unless noted.
For experiment [4], the target named is Nicotinamide N-methyltransferase (Homo sapiens) (UniProt P40261). The description is as above. As to conditions: MTase-Glo luminescence, SAH detection, recombinant enzyme; measured here: NNMT max response; stronger effect = lower value.
Experiment [5] addresses Phenylethanolamine N-methyltransferase (Homo sapiens) (UniProt P11086). Described as above. As to conditions: MTase-Glo luminescence, SAH detection, recombinant enzyme; measured here: PNMT max response; stronger effect = lower value.
Experiment [6] has as its target Glutathione peroxidase 1 (Homo sapiens) (UniProt P07203). Description: Primary qHTS Assay for Inhibitors of Recombinant Selenoprotein Glutathione Peroxidase 1 (GPX1) (AID 1845191). Also: nearly all actives have a fitted effect of over 65% in size. The method, boiled down: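 NADPH consumption tracked by fluorescence at 340/450 nm between t=0 and t=15 min, room temperature. Final mix: 10 nM GPX1, 100 nM glutathione reductase, 1 mM GSH, 0.5 mM NADPH, 0.5 mM cumene hydroperoxide, 0.01% BSA; 30 min compound–enzyme preincubation.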

The target of experiment [7] is Phospholipid hydroperoxide glutathione peroxidase GPX4 (Homo sapiens) (UniProt P36969). Description: Primary qHTS Assay for Inhibitors of Recombinant Selenoprotein Glutathione Peroxidase 4 (GPX4) (AID 1845192). Also: % is scaled to controls: 0 for no effect and ±100 for the full control effect; nearly all actives have a fitted effect of over 65% in size. The method, boiled down:
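NADPH consumption followed by fluorescence at 340/450 nm, t=0 and after 15 min at room temperature. Reaction started with cumene hydroperoxide (0.5 mM final) after 30 min compound–GPX4 preincubation; final 200 nM GPX4, 100 nM GR, 1 mM GSH, 0.5 mM NADPH.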
For orientation: qHTS replaces the single test concentration by a dilution series.

For experiment [8], the target named is Luciferin 4-monooxygenase (Photinus pyralis) (UniProt P08659). Description: Primary firefly luciferase (FLuc) qHTS assay for identification of artifact compounds. (AID 1845220). Also: nearly all actives have a fitted effect of over 60% in size.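 As to activity change, negative = inhibition: plate controls were DMSO vehicle for no effect and no enzyme for full effect.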 The method, boiled down:
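FLuc 10 nM; luciferin 10 uM; ATP 10 uM; Tris-acetate pH 7.6, Mg-acetate 10 mM; 15 min RT preincubation; 5 min reaction; luminescence.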

Experiment [9] is described as follows: Primary fluorescence-based thiol-reactive (MSTI) qHTS assay for identification of artifact compounds. (AID 1845221). Also: nearly all actives have a fitted effect of over 65% in size. Also: potency is read from the fitted curve at half-maximal effect. The method, boiled down:
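Compounds were incubated 1 h at room temperature in the dark with the MSTI probe (4 uM) in PBS pH 7.4, 2% DMSO. Signals were normalized between Acetyl-MSTI and MSTI.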

Experiment [10] has as its system Nanoluciferase (engineered Oplophorus gracilirostris luciferase). Description: Primary Nanoluciferase (NLuc) qHTS assay for identification of artifact compounds. (AID 1845222).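 Also: NLuc secreted into diluted conditioned medium of S16 cells; 0% = DMSO and -100% = no enzyme.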 Summed up:
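NLuc from S16 cell medium (1:55) plus test compounds, 15 min, room temperature. Luminescence after Nano-Glo (1:100) addition, 5 min.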

Experiment [11] in a line: Viability counterscreen for antagonist of constitutive androstane receptor (CAR) against the NCATS DSHEA and TCM libraries (AID 1794837).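 Also: compound exposure lasted 24 h before viability reading; 0% is about no effect.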 Summed up: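 Counterscreen performed in a 1536-well qHTS format using HepG2-CYP2B6-hCAR cells; samples titrated in the presence of 48 uM CITCO, with viability measured fluorometrically (405/540 nm) after 24 h.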
(In general: Counterscreens check selectivity or assay interference.)

Experiment [12] is described as follows: Viability counterscreen for agonist of constitutive androstane receptor (CAR) against the NCATS DSHEA and TCM libraries (AID 1794838).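 Also: cells exposed to compound for 24 h; 0% is about no effect.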 Summed up: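 Multiplexed counterscreen: after 24 h compound exposure with 0.75 uM PK11195, HepG2-CYP2B6-hCAR viability was quantified fluorimetrically (CellTiter-Fluor, 405/540 nm) prior to the ONE-Glo luciferase read.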
The target in experiment [13] is Nuclear receptor subfamily 1 group I member 3 (Homo sapiens) (UniProt Q14994). Description: Primary qHTS for agonist of constitutive androstane receptor (CAR) against the NCATS DSHEA and TCM libraries (AID 1794839).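 Also: HepG2 cells expressing human CAR with a CYP2B6 reporter plus PK11195 antagonist; luciferase reporter luminescence read with ONE-Glo; 0% is about no effect.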 Summed up: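 Concentration–response screen in HepG2-CYP2B6-hCAR cells under 0.75 µM PK11195; 24 h exposure; luminescent reporter signal with multiplexed fluorescent viability.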

Experiment [14] in a line: HepG2 viability counterscreen (readout 2: ATP content) against the NCATS DSHEA and TCM libraries (AID 1794840).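 Also: HepG2 cells exposed to substances for about 24 h; 0% is about no effect.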 Summed up: (§1)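 After HepG2 cells attach for ~4 h, substances are added and incubated ~24 h at 37C, 5% CO2. GF-AFC fluorescence then CellTiter-Glo luminescence give protease and ATP readouts.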
A short description of experiment [15]: HepG2 viability counterscreen (readout 1: protease activity) against the NCATS DSHEA and TCM libraries (AID 1794841).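 Also: cells exposed to compounds for about 24 h before the protease read; 0% is about no effect.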 Summed up: as §1
A short description of experiment [16]: Primary redox qHTS assay for identification of artifact compounds. (AID 1845223).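 Also: 0% = DMSO and 100% = reference compound.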 Summed up:
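Redox-cycling detection via DTT (250 uM final) oxidation coupled to Amplex Red (25 uM)/HRP (250 mU/mL) in HBSS. 15 min preincubation plus 30 min after DTT, room temperature. Ex/Em 525/598 nm; 4-parameter Hill fit against DMSO and 10 uM DA3003.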

For experiment [17], the target named is Cytochrome P450 3A4 (Homo sapiens) (UniProt P08684). Description: qHTS for inhibitors of CYP3A4 against the NCATS DSHEA and TCM libraries (AID 1919971).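 Also: % is scaled to controls: 0 for no effect and ±100 for the full control effect; inhibition lowers luminescence from luciferin made by CYP3A4.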 The method, boiled down:
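Isoform-specific enzyme and substrate levels; enzyme-free wells as background. Reaction: 1x NADPH regenerating system, 30-45 min, room temperature, shielded from light; luminescent detection reagent added, 30 min.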

Chain of Phenylethanolamine N-methyltransferase (Homo sapiens) (P11086 whole entry, looked up): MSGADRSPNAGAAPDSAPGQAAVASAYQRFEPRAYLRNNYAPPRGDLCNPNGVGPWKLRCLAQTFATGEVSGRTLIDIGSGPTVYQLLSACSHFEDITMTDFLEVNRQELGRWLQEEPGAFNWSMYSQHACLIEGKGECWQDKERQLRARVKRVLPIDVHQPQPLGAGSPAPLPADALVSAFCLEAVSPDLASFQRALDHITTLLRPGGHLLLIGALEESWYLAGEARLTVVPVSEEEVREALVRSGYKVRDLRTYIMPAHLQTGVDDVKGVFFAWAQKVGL
Chain of Catechol O-methyltransferase (Homo sapiens) (P21964 whole entry, looked up): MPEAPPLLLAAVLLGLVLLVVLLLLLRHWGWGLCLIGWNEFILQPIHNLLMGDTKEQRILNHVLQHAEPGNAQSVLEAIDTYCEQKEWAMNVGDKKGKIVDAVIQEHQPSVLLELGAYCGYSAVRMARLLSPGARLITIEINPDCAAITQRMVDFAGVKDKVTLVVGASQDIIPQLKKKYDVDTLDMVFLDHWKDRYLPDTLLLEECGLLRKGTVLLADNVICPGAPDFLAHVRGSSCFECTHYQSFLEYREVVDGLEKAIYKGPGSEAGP
Chain of Phospholipid hydroperoxide glutathione peroxidase GPX4 (Homo sapiens) (P36969 whole entry, looked up): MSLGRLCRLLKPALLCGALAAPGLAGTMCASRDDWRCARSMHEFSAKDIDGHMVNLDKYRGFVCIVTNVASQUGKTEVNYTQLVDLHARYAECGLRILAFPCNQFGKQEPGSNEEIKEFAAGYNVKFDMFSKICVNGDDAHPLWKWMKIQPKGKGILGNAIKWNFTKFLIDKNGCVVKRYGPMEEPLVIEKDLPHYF
Chain of Glutathione peroxidase 1 (Homo sapiens) (P07203 whole entry, looked up): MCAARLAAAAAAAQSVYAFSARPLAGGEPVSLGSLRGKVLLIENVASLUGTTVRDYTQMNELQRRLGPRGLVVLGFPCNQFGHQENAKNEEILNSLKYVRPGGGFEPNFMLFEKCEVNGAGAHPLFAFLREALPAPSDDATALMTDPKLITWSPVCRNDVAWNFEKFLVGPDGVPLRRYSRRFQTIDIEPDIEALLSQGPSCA
Chain of Nicotinamide N-methyltransferase (Homo sapiens) (P40261 whole entry, looked up): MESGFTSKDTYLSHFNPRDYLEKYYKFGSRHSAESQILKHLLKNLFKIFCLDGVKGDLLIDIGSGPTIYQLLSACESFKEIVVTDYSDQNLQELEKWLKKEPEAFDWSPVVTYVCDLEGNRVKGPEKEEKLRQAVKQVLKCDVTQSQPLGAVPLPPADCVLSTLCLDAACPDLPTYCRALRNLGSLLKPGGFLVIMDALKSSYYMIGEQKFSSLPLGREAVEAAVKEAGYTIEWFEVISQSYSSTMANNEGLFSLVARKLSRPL
Chain of Nuclear receptor subfamily 1 group I member 3 (Homo sapiens) (Q14994 whole entry, looked up): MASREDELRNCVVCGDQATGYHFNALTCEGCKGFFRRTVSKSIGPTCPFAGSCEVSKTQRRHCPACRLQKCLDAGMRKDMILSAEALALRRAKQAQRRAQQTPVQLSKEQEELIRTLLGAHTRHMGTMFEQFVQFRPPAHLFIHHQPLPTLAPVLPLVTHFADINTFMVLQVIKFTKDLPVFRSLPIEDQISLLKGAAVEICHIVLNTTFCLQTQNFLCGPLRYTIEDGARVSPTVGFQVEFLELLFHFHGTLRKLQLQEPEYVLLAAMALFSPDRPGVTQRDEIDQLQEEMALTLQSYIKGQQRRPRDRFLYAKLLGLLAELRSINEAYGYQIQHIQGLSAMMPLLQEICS
Chain of Cytochrome P450 3A4 (Homo sapiens) (P08684 whole entry, looked up, canonical isoform): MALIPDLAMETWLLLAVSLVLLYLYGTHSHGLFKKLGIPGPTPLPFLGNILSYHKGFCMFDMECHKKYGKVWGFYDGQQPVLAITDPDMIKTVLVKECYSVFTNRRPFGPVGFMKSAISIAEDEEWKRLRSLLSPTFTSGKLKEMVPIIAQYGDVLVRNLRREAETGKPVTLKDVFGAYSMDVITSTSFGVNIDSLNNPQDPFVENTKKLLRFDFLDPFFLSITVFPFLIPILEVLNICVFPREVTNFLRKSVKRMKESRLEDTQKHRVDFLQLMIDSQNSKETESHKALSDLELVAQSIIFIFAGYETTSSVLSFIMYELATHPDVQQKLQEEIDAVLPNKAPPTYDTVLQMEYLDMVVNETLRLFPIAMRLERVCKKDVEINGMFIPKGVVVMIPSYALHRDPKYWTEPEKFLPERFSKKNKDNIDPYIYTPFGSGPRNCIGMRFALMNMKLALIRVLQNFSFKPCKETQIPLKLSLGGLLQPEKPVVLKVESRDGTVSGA

Turning to `C[C@@H](Oc1cc(-n2cnc3ccc(OC4CCN(C)CC4)cc32)sc1C(N)=O)c1ccccc1C(F)(F)F`, the Potency in experiment [1] was 0.0258 µM (active); in experiment [3], 24.1 µM (active). Moreover, the activity is -76.5% in [2], -64.9% in experiment [4] and -73.6% in experiment [5]. For the same molecule, the Potency entry in [6], in experiment [7], in experiment [8], in experiment [9] and in [10] was “inactive” each time.

Consider `CC(C)=CCC(O)/C(C)=C/CO[C@@H]1O[C@H](CO)[C@@H](O)[C@H](O)[C@H]1O` (stereo not given in full), for which the Potency entry in experiment [1], in experiment [6], in [7], in experiment [8], in experiment [9] and in [10] was “inactive” each time. Moreover, in experiment [16], the Potency entry is “inactive”. Moreover, the activity in experiment [2] is -52%; in [4], 0%; in experiment [5], 5.19%. In addition, the activity change, negative = inhibition in [3] amounted to 0%. In addition, the outcome in experiment [11], in experiment [12], in experiment [13], in experiment [14], in experiment [15] and in experiment [17] was “inactive” in each case.

`CCN(CC)CCN(Cc1ccc(-c2ccc(C(F)(F)F)cc2)cc1)C(=O)Cn1c(SCc2ccc(F)cc2)nc(=O)c2c1CCC2`: in [1], the Potency is 3.65 µM (active). For the same molecule, the activity was -2.67% in [2], -45.6% in experiment [4] and -1.88% in [5]. Moreover, in [3], the activity change, negative = inhibition is 0%. Also, the Potency result in [6], in experiment [7], in experiment [8], in experiment [9], in experiment [10] and in experiment [16] was “inactive” throughout.

Turning to `COc1ccc(CCO[C@@H]2O[C@H](CO[C@@H]3OC[C@H](O)[C@H](O)[C@H]3O)[C@@H](O)[C@H](O)[C@H]2O)cc1`, the Potency result in experiment [1], in experiment [6], in experiment [7], in [8], in [10] and in [16] was “inactive” each time. Moreover, the activity in [2] is -55.1%; in experiment [4], 1.01%; in [5] it was 1.06%. For the same molecule, the activity change, negative = inhibition in [3] came to 2.09% [at 29.8 µM]. The Potency in [9] is 10.3 µM (active).

Regarding `Oc1ccc(CNc2ccccc2F)c2cccnc12`, the Potency was 4.09 µM (active) in experiment [1] and 3.77 µM (active) in [9]. Also, the figures for the activity in [2], in experiment [4] and in experiment [5] were -81.9%, -0.361% and 6.4%, respectively. Further, in [3], the activity change, negative = inhibition turned out to be 2.39%. Also, the Potency result in [6], in experiment [7], in experiment [8] and in experiment [10] was “inactive” each time.

`C=C1C(=O)OC2C1CCC(=C)C1CC(OC(C)=O)C(=C)C12` (stereo not given): the Potency in [1] is 3.25 µM (active); in [9], 18.9 µM (active). Besides, the activity in [2] is -65.1%; in [4], -9.15%; in experiment [5], -8.53%. The activity change, negative = inhibition in [3] was -10.4%. Also, the Potency entry in [6], in experiment [7], in experiment [8] and in experiment [10] was “inactive” each time.

Turning to `COc1cc2c(cc1O)CC[C@H]1[C@@H]2CC[C@]2(C)[C@H](O)CC[C@@H]12`, in experiment [1], the Potency is 0.916 µM (active). Moreover, the figures for the activity in experiment [2], in experiment [4] and in experiment [5] were -76.8%, -2.72% and -7.82%, respectively. In addition, the activity change, negative = inhibition in experiment [3] stood at 0.377%. Also, the Potency result in [6], in experiment [7], in experiment [8], in experiment [9], in experiment [10] and in experiment [16] was “inactive” throughout.

With `O=C(O)c1ccc(CN2CCC(CN[C@@H]3C[C@H]3c3ccccc3)CC2)cc1`, the Potency entry in experiment [1], in experiment [6], in experiment [7], in [8], in experiment [9] and in experiment [10] was “inactive” in each case. In addition, the figures for the activity in [2], in experiment [4] and in [5] were 4.43%, -0.425% and 5.38%, respectively. In addition, the activity change, negative = inhibition in experiment [3] is -0.127%.
